Here are results for 40 molecules from PubChem BioAssay (NCATS).

Records with an inconclusive call do not appear. A number with no mark means an inactive call. The call rests on the fitted dose curve; in most records, active means well fitted inhibition curve with a large enough effect; inconclusive means small, poorly fitted or top-dose-only effect; inactive means flat fitted curve, though single readings scatter.

The target of the assay is Aldehyde dehydrogenase, mitochondrial (Homo sapiens) (UniProt P05091). Briefly: qHTS for Inhibitors of the Aldehyde Dehydrogenase Family (ALDH2) Primary screen (AID 2061308).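 Further: plate controls were vehicle for no effect and reference inhibitor for full effect; nearly all actives have a fitted effect of over 55% in size.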 The settings on record: ALDH2 enzyme inhibition qHTS, 1536-well; series mostly up to 56 µM; activity change, negative = inhibition: at the top concentration.
As to `COC(=O)c1ccc(N2CCN(C)CC2)c(NC(=O)c2cccc(OC)c2)c1`, the “activity change, negative = inhibition” value is -0.729%.

As for `CC(O)/C=C/C1OC(=O)CC1Nc1ccc(C(=O)O)cc1` (stereo not given), the “activity change, negative = inhibition” value was -20.8%. The value for `COc1cc(C(C)=O)ccc1O[C@@H]1O[C@H](CO[C@@H]2OC[C@@H](O)[C@H](O)[C@H]2O)[C@@H](O)[C@H](O)[C@H]1O` was 6.56% [at 28 µM]; that for `COC(=O)CCSCc1ccc(-c2onc(C)c2NC(=O)OC(C)c2ccccc2Cl)cc1` (stereo not given) was -6.54%. Regarding `C[C@@H]1O[C@@H](O[C@H]2[C@H](O[C@H]3CC[C@@]4(C)C(CC[C@]5(C)C4C=C[C@]46OC[C@@]7(CCC(C)(C)C[C@H]74)[C@@H](O[C@@H]4O[C@@H](C)[C@H](O)[C@@H](O)[C@H]4O)C[C@]65C)[C@]3(C)CO)O[C@H](CO)[C@@H](O)[C@@H]2O[C@@H]2O[C@H](CO)[C@@H](O)[C@H](O)[C@H]2O)[C@H](O)[C@H](O)[C@H]1O` (stereo not given in full), the “activity change, negative = inhibition” value is -5.64% [at 16.9 µM].

Regarding `CCNC(=O)Nc1ccc(-c2nc3c(c(N4CCOCC4C)n2)CCN(C2COC2)C3)cc1` (stereo not given), the “activity change, negative = inhibition” value is 6.42%. As for `CC(=O)C1=CCC2C3CCC4CC(O[C@@H]5O[C@H](CO)[C@@H](O[C@@H]6O[C@@H](C)[C@H](O)[C@@H](O)[C@H]6O)[C@H](O)[C@H]5O[C@@H]5O[C@H](CO)[C@@H](O)[C@H](O)[C@H]5O)CCC4(C)C3CCC12C` (stereo not given in full), the “activity change, negative = inhibition” value is 12.8% [at 16.9 µM]. The value for `COc1cc(/C=C/C(=O)O)ccc1O[C@@H]1O[C@H](CO)[C@@H](O)[C@H](O)[C@H]1O[C@@H]1OC[C@](O)(CO)[C@H]1O` was 1.43% [at 28 µM]; that for `CC1OC(OC2CCC3(C)C(CCC4(C)C3CC=C3C5CC(C)(C)CCC5(C(=O)OC5OC(CO)C(O)C(O)C5O)CCC34C(=O)O)C2(C)C)C(O)C(O)C1O` (stereo not given) was 3.5% [at 16.9 µM].

With `COc1c2c(c(C)c3c1C(=O)OC3)O[C@@]1(C)CC(O)C(C(C)(C)O)[C@](C)(CCC(=O)O)[C@H]1C2` (stereo not given in full), the “activity change, negative = inhibition” value is 4.8% [at 28 µM].

`C=C1CC2(C(=O)O)CC1CCC2C1(C)CCCC2(C)C(=O)OC(O)C21` (stereo not given): the “activity change, negative = inhibition” value was -5.34%. On to `COc1cc2c(c(OC)c1O)C(c1ccc(O)cc1)C1C(=O)OC3C(COC(=O)C1=C2)OC(CO)(OC1OC(COC(=O)/C=C/c2ccc(OC4OC(C)C(O)C(O)C4O)cc2)C(O)C(O)C1O)C3O` (stereo not given), for which the “activity change, negative = inhibition” value was -4.25% [at 16.9 µM]. The value for `CCOc1nc(NC(=O)Cc2cc(OC)ccc2OC)cc(N)c1C#N` was -4.47%. The value for `COc1ccc(/C=C/C(=O)O[C@@H]2[C@@H](O)[C@@H](O)[C@H](O[C@H]3[C@@H]4C=CO[C@@H](O[C@@H]5O[C@H](CO)[C@@H](O)[C@H](O)[C@H]5O)[C@@H]4[C@@]4(CO)O[C@@H]34)O[C@H]2C)cc1` was 17% [at 16.9 µM]; that for `CC1=C2C(O)C(=O)OC(c3ccoc3)C2(C)CCC1O` (stereo not given) was 1.86%. The value for `O=S(=O)(c1ccccc1)N(CC(F)(F)F)c1ccc(C(O)(C(F)(F)F)C(F)(F)F)cc1` was -17.7%; that for `CC1=CC(=O)[C@@]2(C(C)C)C[C@@H]12` was 2.59%; that for `CC1=C(CO)C2(C)CCCC(C)(C)C2C(O)C1O` (stereo not given) was 9.59%.

As for `CC1(C)C(=O)N2c3ccccc3C(O)(CC(C(=O)O)n3cnc4ccccc4c3=O)C2N1O` (stereo not given), the “activity change, negative = inhibition” value was 0% [at 28 µM].

In the case of `CC1(C)CCCC2(C)C(CO)C3CCC2C31` (stereo not given), the “activity change, negative = inhibition” value was 2.3%. With `CC(C)=CCC/C(C)=C/CO[C@@H]1O[C@H](CO[C@@H]2O[C@@H](CO)[C@H](O)[C@H]2O)[C@@H](O)[C@H](O)[C@H]1O` the figure was -2.82% [at 28 µM]; with `O=c1[nH]c2ccc(C#CCN3CCC(Cc4ccccc4)CC3)cc2[nH]1`, 10.6%.

For the molecule `CCC(CC)C(=O)Nc1sc2c(c1C#N)CCC(C(C)(C)CC)C2` (stereo not given), the “activity change, negative = inhibition” value was 5.18%.

With `CC1CCC2(NC1)OC1CC3C4CC=C5CC(O[C@@H]6O[C@H](CO)[C@@H](O[C@@H]7O[C@@H](C)[C@H](O)[C@@H](O)[C@H]7O)[C@H](O)[C@H]6O[C@@H]6O[C@@H](C)[C@H](O)[C@@H](O)[C@H]6O)CCC5(C)C4CCC3(C)C1C2C` (stereo not given in full), the “activity change, negative = inhibition” value is 7.01% [at 16.9 µM]. The value for `CC1C(=O)OCC2=CC[N+]3([O-])CCC(OC(=O)C(C)(O)C1(C)O)C23` (stereo not given) was 0.547%. For the molecule `O=C(c1ccc2nccnc2c1)N1CCCCC1`, the “activity change, negative = inhibition” value is 0.649%.

As for `Cc1ccc(S(=O)(=O)n2ccc(-c3c(-c4ccc(Cl)cc4)noc3C)n2)cc1`, the “activity change, negative = inhibition” value is -3.41%.

In the case of `CC[C@H](C)[C@H](NC(=O)[C@H](Cc1ccc(O)cc1)NC(=O)[C@@H](N)C(C)C)C(=O)N[C@@H](Cc1cnc[nH]1)C(=O)N1CCC[C@H]1C(=O)N[C@@H](Cc1ccccc1)C(=O)O`, the activity change, negative = inhibition was 0.0903% [at 5.59 µM].

Consider `CCC(C)/C=C(C)/C=C/C1=CC2=C(Cl)C(=O)C(C)(OC(C)=O)C(=O)C2=CN1C(CCCN=C(N)N)C(=O)O` (stereo not given), for which the “activity change, negative = inhibition” value is -11.4% [at 28 µM]. On to `Cc1ccc(S(=O)(=O)N2CCC[C@H]2c2ccc(F)cc2)cc1`, for which the “activity change, negative = inhibition” value was 1.49%. With `C=C[C@H]1[C@H](O[C@@H]2O[C@H](CO)[C@@H](O)[C@H](O)[C@H]2O)OC=C(C(=O)OC)[C@H]1C/C=C(/C=O)[C@@H]1C(C(=O)OC)=CO[C@@H](O[C@@H]2O[C@H](CO)[C@@H](O)[C@H](O)[C@H]2O)[C@@H]1C=C` the figure was -3.74% [at 16.9 µM]. For `CC12CC(c3ccoc3)OC(=O)C1CCC1(C)C2CCC(O)C1(C)O` (stereo not given), the “activity change, negative = inhibition” value was 3.83%. With `CCCOc1ccc(S(=O)(=O)N2CCN(CCO)CC2)cc1-c1nc2c(CCC)cn(CC)c2c(=O)[nH]1`, the “activity change, negative = inhibition” value was 7.78%. Consider `COC(=O)C1C(c2ccc(O)cc2)C(C(=O)OC)C1c1ccc(O)cc1` (stereo not given), for which the “activity change, negative = inhibition” value is -6.7%. With `Cc1ccc2c(Nc3ccc(Cl)cc3)nccc2c1Nc1ncccc1-c1ncnc2nc[nH]c12` the figure was -3.36%; with `C[C@@H]1O[C@@H](O[C@H]2CC[C@@]3(C)C(CC[C@]4(C)C3CC=C3[C@@H]5CC(C)(C)CC[C@]5(C(=O)O[C@@H]5O[C@H](CO)[C@@H](O)[C@H](O)[C@H]5O)CC[C@]34C)[C@]2(C)CO)[C@H](O)[C@H](O[C@@H]2O[C@H](CO)[C@@H](O)[C@H](O)[C@H]2O)[C@H]1O` (stereo not given in full), -3.38% [at 16.9 µM]; with `CC(C)CCC1(O)C(=O)C(C)(C)C(O[C@@H]2O[C@H](CO)[C@@H](O)[C@H](O)[C@H]2O)C(C)(C)C1O` (stereo not given in full), -5.35% [at 28 µM]. The value for `C[C@H]1/C=C/C=C/C=C/C=C/C=C/[C@@H](O)[C@H](C(=O)O)[C@H](O)C[C@H](O)CCC[C@H](O)C[C@H](O)C[C@H](O)[C@@H](C)C(=O)O[C@@H]1C` was -1.96% [at 16.9 µM]; that for `C/C=C(\C)C(=O)O[C@@H](C)[C@H]1CC[C@]2(O)C3CCC4C[C@@H](OC5CC(OC)C(OC6CC(OC)C(OC7CC(OC)C(OC8OC(C)C(OC9OC(CO)C(O)C(O)C9O)C(OC)C8O)C(C)O7)C(C)O6)C(C)O5)CC[C@]4(C)C3[C@H](O)[C@@H](O)[C@]12C` (stereo not given in full) was 4.67% [at 11.2 µM]. Consider `OC[C@H]1O[C@@H](OCCc2ccc(O)cc2)[C@H](O)[C@@H](O)[C@@H]1O`, for which the “activity change, negative = inhibition” value was 13.2%.
